# Source: the supplement of paper PMC11634586
# Structures can show the parent of a compound that is named as a salt. Values without a mark were called inactive.
# Tested on: NCI-H1688
# Test: inhibition of cell viability relative to untreated control (fraction); higher = stronger growth inhibition, active = 0.5 or more
# Details: 30 µM; 24 h
# Outline: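 Viability of NCI-H1688 small cell lung cancer cells was assessed with Cell Counting Kit-8 by absorbance at 450 nm, in triplicate, after a 24 h exposure to a natural compound library (TargetMol) at 30 µM at 37°C and 5% CO2. The cells had been seeded at 3 × 10^3 cells/well in 96-well plates 24 h before treatment. Inhibition of cell viability is reported as a fraction, derived from viability normalised against untreated cells.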
row,SMILES,inhibition of cell viability
1,CC(C)(CO)[C@@H](O)C(=O)NCCCO [Dexpanthenol],-0.126
2,Nc1ncnc2c1ncn2C1CC(O)C(CO)O1 (configuration not stated) [2'-Deoxyadenosine monohydrate],-0.0483
3,NC1C(O)O[C@H](CO)C(O[C@@H]2O[C@H](CO)C(O[C@@H]3O[C@H](CO)[C@@H](O)[C@H](O)[C@H]3N)[C@H](O)C2N)C1O (some centres not stated) [Chitosan],0.266
4,CC12CCC(CC1=O)C2(C)C (configuration not stated) [Camphor],-0.239
5,O=C(O)[C@H](O)Cc1ccc(O)c(O)c1 [Danshensu],0.318
6,N[C@@H](CCC(=O)N[C@@H](CS)C(=O)NCC(=O)O)C(=O)O [Glutathione],-0.00752
7,C[C@@H]1O[C@@H](O[C@H]2[C@H](O[C@H]3CC[C@@]4(C)[C@@H](CC[C@]5(C)[C@@H]4CC=C4[C@@H]6CC(C)(C)CC[C@]6(C(=O)O[C@@H]6O[C@H](CO[C@@H]7O[C@H](CO)[C@@H](O)[C@H](O)[C@H]7O)[C@@H](O)[C@H](O)[C@H]6O)CC[C@]45C)[C@]3(C)CO)OC[C@H](O)[C@@H]2O)[C@H](O)[C@H](O[C@@H]2O[C@H](CO)[C@@H](O[C@@H]3O[C@H](CO)[C@@H](O)[C@H](O)[C@H]3O)[C@H](O)[C@H]2O)[C@H]1O [Macranthoidin B],0.21
8,N[C@H]1C(O)O[C@H](CO)[C@@H](O)[C@@H]1O (some centres not stated) [Glucosamine sulfate],0.381
9,COc1cc(C2Oc3cc([C@H]4Oc5cc(O)cc(O)c5C(=O)[C@@H]4O)ccc3OC2CO)ccc1O (some centres not stated) [Silymarin],0.221
10,CC1(C)O[C@H]2CC(=O)OC[C@]23[C@H]2CC[C@@]4(C)[C@H](c5ccoc5)OC(=O)[C@H]5O[C@]54[C@]2(C)C(=O)C[C@@H]13 [Limonin],-0.0414
11,COc1cc2c(cc1O)[C@@H](Cc1ccc(O)c(Oc3ccc(C[C@@H]4c5cc(OC)c(OC)cc5CCN4C)cc3)c1)N(C)CC2 [Daurisoline],0.977 (active)
12,OCc1c[nH]c2ccccc12 [Indole-3-carbinol],0.0235
